Experiment [1] concerns the target Thyrotropin-releasing hormone receptor (Homo sapiens) (UniProt P34981). Briefly: qHTS assay to identify small molecule agonists of the thyrotropin-releasing hormone receptor (TRHR) signaling pathway (AID 1346891; calls by dose curve;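 further: HEK293 cells expressing TRHR with calcium dye readout; series mostly up to about 58 µM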). The method in brief:
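HEK293/TRHR cells, 1500 per well, 18 h 37 °C; Ca dye 2 h 37 °C; pin-tool compound addition (agonist mode); kinetic fluorescence 3 min, 1 s reads; 15 concentrations, triplicate.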
A general note: In qHTS, concentration-response curves come from the screen itself.

Experiment [2] is described as follows: Human pregnane X receptor (PXR) small molecule agonists, qHTS cell viability counter screen (AID 1346977). Further: nearly all actives have a fitted effect of over 50% in size. The method in brief:
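Fluorescence read-out (CellTiter-Fluor) of viability in PXR-Luc HepG2 cells, multiplexed with the luciferase agonist read. Compounds in DMSO added after 5hr plating; 24hr total exposure at 37C, 5% CO2.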

Experiment [3] in a line: Caspase-3/7 induction in HepG2 cells by small molecules, qHTS assay (AID 1346978). Further: nearly all actives have a fitted effect of over 15% in size. The procedure, abridged:
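Wild-type HepG2 cells, 2,000/well, settled 5 hr at 37 C and 5% CO2, then compound-treated for 17 hr; caspase-3/7 activity read by luminescent Caspase-Glo 3/7 after 30 min at room temperature.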

Experiment [4] is described as follows: Caspase-3/7 induction in CHO-K1 cells by small molecules, qHTS cell viability counter screen (AID 1346979). Further: nearly all actives have a fitted effect of over 35% in size. The method in brief:
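CHO-K1 wt, 1,500 cells/well; 5hr pre-incubation 37C/5% CO2; compound pin transfer (DMSO); 16hr exposure; CellTiter-Fluor added, 1hr, fluorescence read.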

Experiment [5] is described as follows: Caspase-3/7 induction in HepG2 cells by small molecules, qHTS cell viability counter screen (AID 1346981). Further: series mostly up to about 92 µM; nearly all actives have a fitted effect of over 30% in size. The procedure, abridged:
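Fluorescence read-out of live-cell protease activity (CellTiter-Fluor) after 1 hr with reagent. This was measured in the same wells as the caspase-3/7 luminescence, on HepG2 cells exposed to DMSO-dissolved compounds for 16 hr at 37 C.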

The target in experiment [6] is Nuclear receptor subfamily 1 group I member 2 (Homo sapiens) (UniProt O75469). The experiment is described as follows: Human pregnane X receptor (PXR) small molecule agonists, qHTS assay (AID 1346982). Further: nearly all actives have a fitted effect of over 35% in size. The method in brief: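 HepG2 PXR-Luc reporter line, 5% charcoal-stripped FBS; 5 hr pre-incubation, compound (DMSO) 24 hr at 37 C/5% CO2; ONE-Glo 30 min RT; luminescence read-out.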
Chain of Nuclear receptor subfamily 1 group I member 2 (Homo sapiens) (O75469 whole entry, looked up): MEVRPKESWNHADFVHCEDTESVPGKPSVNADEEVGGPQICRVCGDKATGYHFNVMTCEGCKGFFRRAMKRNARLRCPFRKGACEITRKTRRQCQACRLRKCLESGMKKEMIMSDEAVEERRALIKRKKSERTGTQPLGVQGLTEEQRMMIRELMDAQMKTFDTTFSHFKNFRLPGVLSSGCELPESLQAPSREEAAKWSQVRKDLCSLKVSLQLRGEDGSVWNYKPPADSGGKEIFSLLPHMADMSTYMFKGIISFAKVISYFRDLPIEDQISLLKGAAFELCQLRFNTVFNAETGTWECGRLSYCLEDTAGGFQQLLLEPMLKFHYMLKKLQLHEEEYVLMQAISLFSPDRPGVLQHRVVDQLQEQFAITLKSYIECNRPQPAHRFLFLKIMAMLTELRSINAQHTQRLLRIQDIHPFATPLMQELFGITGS

Experiment [7] has as its target Acetylcholinesterase (Homo sapiens) (UniProt P22303). The experiment is described as follows: Acetylcholinesterase (AChE) small molecule antagonists: colormetric cell-based qHTS assay (AID 1347395; calls by dose curve; further: nearly all actives have a fitted effect of over 30% in size). The method in brief: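 SH-SY5Y cells; cpd 30 min 37 C; + DTNB/acetylthiocholine, 90 min 37 C; colorimetric thiocholine read; qHTS.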
The target is the same in experiment [8]. The experiment is described as follows: Acetylcholinesterase (AChE) small molecule antagonists: enzyme-based qHTS assay (AID 1347397; calls by dose curve; further: nearly all actives have a fitted effect of over 55% in size). The settings on record: Potency: AChE enzyme activity inhibition; outcome: AChE enzyme activity inhibition. The procedure, abridged: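 Colorimetric DTNB read-out of thiocholine released from acetylthiocholine by recombinant human AChE (50 mU/mL as dispensed). Compounds were preincubated 30 min at RT before substrate/DTNB addition, with a 10 min RT reaction.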

Experiment [9] has the same target. Briefly: Acetylcholinesterase (AChE) small molecule antagonists: fluorescence cell-based qHTS assay (AID 1347398; calls by dose curve; further: nearly all actives have a fitted effect of over 50% in size). The note with it: Potency: AChE activity; outcome: AChE activity. The method in brief:
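SH-SY5Y, 2,000 cells/well, attached overnight; cmpd 30 min 37 C; acetylthiocholine/Thiolite Green cocktail 40 min RT; fluorescence Ex/Em 490/520 nm.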

The target is the same in experiment [10]. Briefly: Acetylcholinesterase (AChE) small molecule antagonists: enzyme-based qHTS assay with human liver microsomes (AID 1347399; calls by dose curve; further: nearly all actives have a fitted effect of over 60% in size). The settings on record: Potency: qHTS inhibition; outcome: qHTS inhibition. The method in brief: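 Recombinant human AChE (50 mU/mL in the enzyme mix) and human liver microsomes (0.25 mg/mL final) were preincubated with compound and NADPH (0.25 mg/mL final) for 30 min at 37 C. Acetylthiocholine/DTNB was then added; thiocholine was read colorimetrically after 10 min at room temperature.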

The target of experiment [11] is Cytochrome P450 2D6 (Homo sapiens) (UniProt P10635). The experiment is described as follows: Cytochrome P450 Family 2 Subfamily D Member 6 (CYP2D6) small molecule antagonists: luciferase reporter qHTS assay (AID 1671196). Further: series mostly up to about 120 µM; nearly all actives have a fitted effect of over 50% in size. The method in brief: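 Luminogenic proluciferin substrate, CYP2D6 enzyme; 10 min RT preincubation with compound, NADPH regeneration system added, 1 h RT. Stop/detection reagent, 20 min RT, luminescence read (RLU). Signal proportional to CYP activity.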
(In general: Reporter assays use an easily measured gene product as a stand-in for the process of interest.)

The target of experiment [12] is Cytochrome P450 2C9 (Homo sapiens) (UniProt P11712). Briefly: Cytochrome P450 Family 2 Subfamily C Member 9 (CYP2C9) small molecule antagonists: luciferase reporter qHTS assay (AID 1671198). Further: nearly all actives have a fitted effect of over 50% in size. Further: potency means the concentration at half of the fitted maximal effect. The procedure, abridged:
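P450-Glo proluciferin substrate with CYP2C9 enzyme; 10 min RT preincubation, then NADPH regeneration 1 h at 37C; luciferin detection reagent 20 min RT, luminescence in relative luminescence units.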

Experiment [13] addresses Voltage-gated inwardly rectifying potassium channel KCNH2 (Homo sapiens) (UniProt Q12809). Briefly: Human Ether-a-go-go-Related Gene (hERG) channel small molecule antagonists: fluorescence cell-based qHTS assay (AID 1671200). The method in brief:
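Read-out: thallium influx as a surrogate for potassium, tracked as fluorescence (480 nm ex/540 nm em) every second for 2 min after Stimulus Buffer addition in dye-loaded hERG-U2OS cells.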
A general note: Block of hERG is tested as a sign of cardiac risk.

Experiment [14] has as its target Cytochrome P450 3A4 (Homo sapiens) (UniProt P08684). The experiment is described as follows: Cytochrome P450 Family 3 Subfamily A Member 4 (CYP3A4) small molecule antagonists: luciferase reporter qHTS assay (AID 1671201). The method in brief: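 Luminescent readout (RLU) proportional to CYP3A4 activity, from luciferin generated off a proluciferin substrate. Enzyme–substrate mix plus compound 10 min at room temp, NADPH regeneration 1 h, detection reagent 20 min.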

Experiment [15] deals with Cytochrome P450 2C19 (Homo sapiens) (UniProt P33261). Briefly: Cytochrome P450 Family 2 Subfamily C Member 19 (CYP2C19) small molecule antagonists: luciferase reporter qHTS assay (AID 1671197). Further: nearly all actives have a fitted effect of over 65% in size. Further: potency means the concentration at half of the fitted maximal effect. The method in brief: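 Enzyme-substrate mix with proluciferin substrate (P450-Glo CYP2C19 system) preincubated with compounds 10 min at room temperature; NADPH regeneration solution added, 37C for 1 h; detection reagent stops reaction, luminescence read after 20 min. Ketoconazole positive control.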
Chain of Cytochrome P450 2C19 (Homo sapiens) (P33261 whole entry, looked up): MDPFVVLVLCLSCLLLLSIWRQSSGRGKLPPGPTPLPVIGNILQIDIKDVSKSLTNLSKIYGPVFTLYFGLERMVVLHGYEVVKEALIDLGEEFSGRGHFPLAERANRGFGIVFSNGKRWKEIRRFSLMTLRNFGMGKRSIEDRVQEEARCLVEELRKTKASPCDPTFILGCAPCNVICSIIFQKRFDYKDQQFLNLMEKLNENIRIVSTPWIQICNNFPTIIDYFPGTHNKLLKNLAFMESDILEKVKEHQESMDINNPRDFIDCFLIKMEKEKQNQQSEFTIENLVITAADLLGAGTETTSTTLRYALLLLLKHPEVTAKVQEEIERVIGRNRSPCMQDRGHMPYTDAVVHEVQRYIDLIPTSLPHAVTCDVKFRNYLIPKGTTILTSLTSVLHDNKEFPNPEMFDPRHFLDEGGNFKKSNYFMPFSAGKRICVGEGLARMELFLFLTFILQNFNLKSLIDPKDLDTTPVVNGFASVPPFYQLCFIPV

Experiment [16] concerns the target Nuclear receptor subfamily 1 group I member 2 (Rattus norvegicus) (UniProt Q9R1A7). The experiment is described as follows: Rat pregnane X receptor (rPXR) activation by small molecules, qHTS assay (AID 1346983). Further: nearly all actives have a fitted effect of over 20% in size. The note with it: rPXR luciferase reporter cells, One-Glo luminescence, 24 h; active compounds read high. The procedure, abridged:
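Cell-based rPXR activation assay: rPXR cells, 2,000 per well, rested 5hr at 37 C, then exposed to compounds in DMSO for 24 hr at 37 C. Luciferase activity read by One-Glo luminescence after 30 min at room temperature.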

Experiment [17] deals with Nuclear receptor subfamily 1 group I member 2 (Homo sapiens) (UniProt O75469). Briefly: Human pregnane X receptor (PXR) activation by small molecules, qHTS assay (AID 1346985). Further: nearly all actives have a fitted effect of over 40% in size. The method in brief: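 DPX-2 cells (HepG2 co-transfected with a PXR response element and a CYP3A4-promoter luciferase construct) were seeded at 2,000 per well, rested 5 hr at 37C, then exposed to DMSO-dissolved compounds for 24 hr. Activation was read as luciferase luminescence.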

In experiment [18] the target is Cytochrome P450 1A2 (Homo sapiens) (UniProt P05177). Briefly: Cytochrome P450 Family 1 Subfamily A Member 2 (CYP1A2) small molecule antagonists: luciferase reporter qHTS assay (AID 1671199). The procedure, abridged:
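Luminescence readout (relative luminescence units) after luciferin detection reagent, 20 min RT. Preceded by 1 h room-temperature CYP1A2 reaction with NADPH regeneration solution following 10 min compound preincubation with enzyme and proluciferin substrate. Furafylline positive control.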

The nature of experiment [19]: Caspase-3/7 induction in CHO-K1 cells by small molecules, qHTS assay (AID 1346980). Further: nearly all actives have a fitted effect of over 15% in size. The procedure, abridged: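 Wild-type CHO-K1 cells exposed to compounds for 17hr at 37 C, 5% CO2. Caspase-3/7 activity then measured by Caspase-Glo 3/7 luminescence after 30min at room temperature.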

The values below come from PubChem BioAssay (Tox21).

The structures appear in SMILES notation. A number with no mark means an inactive call. Inconclusive results are not listed. Active and inactive are the calls of the source. Unless noted, the call rests on the fitted dose curve; in most records, active means well fitted curve in the direction sought with a large enough effect in the repeat runs; inconclusive means weak or mixed curves; inactive means no such curve, though single readings can be large; an effect the other way counts as inactive or inconclusive.
On the % scale 0 is the no-effect control and ±100 the full control effect.

Chain of Nuclear receptor subfamily 1 group I member 2 (Rattus norvegicus) (Q9R1A7 whole entry, looked up): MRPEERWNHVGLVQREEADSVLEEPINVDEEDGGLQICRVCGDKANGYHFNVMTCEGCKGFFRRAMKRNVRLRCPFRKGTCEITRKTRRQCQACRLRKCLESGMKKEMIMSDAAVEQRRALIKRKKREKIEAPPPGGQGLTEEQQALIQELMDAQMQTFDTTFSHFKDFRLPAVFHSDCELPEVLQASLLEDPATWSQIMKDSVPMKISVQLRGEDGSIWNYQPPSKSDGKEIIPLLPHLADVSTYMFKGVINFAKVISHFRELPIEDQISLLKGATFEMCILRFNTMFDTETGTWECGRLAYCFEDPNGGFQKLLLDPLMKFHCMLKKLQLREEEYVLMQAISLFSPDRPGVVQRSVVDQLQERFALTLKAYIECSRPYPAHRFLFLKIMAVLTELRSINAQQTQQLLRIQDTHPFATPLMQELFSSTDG
Chain of Acetylcholinesterase (Homo sapiens) (P22303 whole entry, looked up): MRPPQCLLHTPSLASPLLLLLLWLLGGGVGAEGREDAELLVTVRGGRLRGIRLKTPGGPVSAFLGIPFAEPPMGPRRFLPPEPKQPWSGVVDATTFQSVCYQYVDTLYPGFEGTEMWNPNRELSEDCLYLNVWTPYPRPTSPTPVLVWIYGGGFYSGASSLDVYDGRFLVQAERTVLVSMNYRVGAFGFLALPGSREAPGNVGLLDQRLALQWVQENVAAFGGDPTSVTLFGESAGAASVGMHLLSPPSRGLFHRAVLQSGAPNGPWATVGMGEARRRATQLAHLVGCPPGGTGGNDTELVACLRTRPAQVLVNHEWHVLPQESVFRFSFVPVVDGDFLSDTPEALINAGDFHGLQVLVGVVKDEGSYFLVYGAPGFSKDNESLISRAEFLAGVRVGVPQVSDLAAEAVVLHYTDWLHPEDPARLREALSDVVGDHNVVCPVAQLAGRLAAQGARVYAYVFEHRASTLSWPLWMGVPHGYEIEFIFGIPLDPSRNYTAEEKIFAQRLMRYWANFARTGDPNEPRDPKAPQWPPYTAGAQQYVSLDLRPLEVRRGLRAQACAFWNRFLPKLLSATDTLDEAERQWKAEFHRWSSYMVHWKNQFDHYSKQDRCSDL
Chain of Cytochrome P450 1A2 (Homo sapiens) (P05177 whole entry, looked up): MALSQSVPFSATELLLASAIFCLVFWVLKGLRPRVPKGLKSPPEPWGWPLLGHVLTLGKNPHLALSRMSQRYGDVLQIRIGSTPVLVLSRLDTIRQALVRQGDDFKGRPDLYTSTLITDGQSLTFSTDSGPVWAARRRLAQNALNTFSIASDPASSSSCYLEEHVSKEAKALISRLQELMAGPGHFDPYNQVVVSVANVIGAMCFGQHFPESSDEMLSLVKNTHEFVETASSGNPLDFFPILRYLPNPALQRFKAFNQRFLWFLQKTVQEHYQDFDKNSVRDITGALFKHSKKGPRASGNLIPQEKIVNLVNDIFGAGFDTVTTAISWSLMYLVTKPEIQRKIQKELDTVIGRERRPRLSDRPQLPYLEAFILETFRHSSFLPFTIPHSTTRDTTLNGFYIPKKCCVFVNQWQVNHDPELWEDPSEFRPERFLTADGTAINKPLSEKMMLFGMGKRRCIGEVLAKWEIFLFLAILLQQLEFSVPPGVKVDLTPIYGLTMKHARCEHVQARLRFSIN
Chain of Thyrotropin-releasing hormone receptor (Homo sapiens) (P34981 whole entry, looked up): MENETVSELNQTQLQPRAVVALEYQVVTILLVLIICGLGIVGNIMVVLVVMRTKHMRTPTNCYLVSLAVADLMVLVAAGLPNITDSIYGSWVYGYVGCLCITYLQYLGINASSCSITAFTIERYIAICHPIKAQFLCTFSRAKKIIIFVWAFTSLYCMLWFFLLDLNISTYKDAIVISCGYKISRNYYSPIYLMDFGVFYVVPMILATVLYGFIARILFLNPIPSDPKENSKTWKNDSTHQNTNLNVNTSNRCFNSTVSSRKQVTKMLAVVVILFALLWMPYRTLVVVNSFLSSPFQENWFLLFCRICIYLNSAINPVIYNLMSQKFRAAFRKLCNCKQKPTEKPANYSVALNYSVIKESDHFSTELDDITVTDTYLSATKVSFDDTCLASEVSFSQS
Chain of Cytochrome P450 2C9 (Homo sapiens) (P11712 whole entry, looked up): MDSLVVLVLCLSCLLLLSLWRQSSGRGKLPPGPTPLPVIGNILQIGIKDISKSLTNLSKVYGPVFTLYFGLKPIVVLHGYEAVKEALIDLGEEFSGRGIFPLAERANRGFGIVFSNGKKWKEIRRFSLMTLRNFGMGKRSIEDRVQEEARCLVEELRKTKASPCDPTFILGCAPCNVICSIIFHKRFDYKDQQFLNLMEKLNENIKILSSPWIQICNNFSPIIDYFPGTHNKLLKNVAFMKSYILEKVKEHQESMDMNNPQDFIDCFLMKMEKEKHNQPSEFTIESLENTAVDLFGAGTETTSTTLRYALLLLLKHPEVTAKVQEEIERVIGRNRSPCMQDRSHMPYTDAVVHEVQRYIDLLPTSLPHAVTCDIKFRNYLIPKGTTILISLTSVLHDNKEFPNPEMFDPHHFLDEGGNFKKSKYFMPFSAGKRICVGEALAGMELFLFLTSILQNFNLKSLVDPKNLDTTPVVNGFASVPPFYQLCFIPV
Chain of Voltage-gated inwardly rectifying potassium channel KCNH2 (Homo sapiens) (Q12809 whole entry, looked up): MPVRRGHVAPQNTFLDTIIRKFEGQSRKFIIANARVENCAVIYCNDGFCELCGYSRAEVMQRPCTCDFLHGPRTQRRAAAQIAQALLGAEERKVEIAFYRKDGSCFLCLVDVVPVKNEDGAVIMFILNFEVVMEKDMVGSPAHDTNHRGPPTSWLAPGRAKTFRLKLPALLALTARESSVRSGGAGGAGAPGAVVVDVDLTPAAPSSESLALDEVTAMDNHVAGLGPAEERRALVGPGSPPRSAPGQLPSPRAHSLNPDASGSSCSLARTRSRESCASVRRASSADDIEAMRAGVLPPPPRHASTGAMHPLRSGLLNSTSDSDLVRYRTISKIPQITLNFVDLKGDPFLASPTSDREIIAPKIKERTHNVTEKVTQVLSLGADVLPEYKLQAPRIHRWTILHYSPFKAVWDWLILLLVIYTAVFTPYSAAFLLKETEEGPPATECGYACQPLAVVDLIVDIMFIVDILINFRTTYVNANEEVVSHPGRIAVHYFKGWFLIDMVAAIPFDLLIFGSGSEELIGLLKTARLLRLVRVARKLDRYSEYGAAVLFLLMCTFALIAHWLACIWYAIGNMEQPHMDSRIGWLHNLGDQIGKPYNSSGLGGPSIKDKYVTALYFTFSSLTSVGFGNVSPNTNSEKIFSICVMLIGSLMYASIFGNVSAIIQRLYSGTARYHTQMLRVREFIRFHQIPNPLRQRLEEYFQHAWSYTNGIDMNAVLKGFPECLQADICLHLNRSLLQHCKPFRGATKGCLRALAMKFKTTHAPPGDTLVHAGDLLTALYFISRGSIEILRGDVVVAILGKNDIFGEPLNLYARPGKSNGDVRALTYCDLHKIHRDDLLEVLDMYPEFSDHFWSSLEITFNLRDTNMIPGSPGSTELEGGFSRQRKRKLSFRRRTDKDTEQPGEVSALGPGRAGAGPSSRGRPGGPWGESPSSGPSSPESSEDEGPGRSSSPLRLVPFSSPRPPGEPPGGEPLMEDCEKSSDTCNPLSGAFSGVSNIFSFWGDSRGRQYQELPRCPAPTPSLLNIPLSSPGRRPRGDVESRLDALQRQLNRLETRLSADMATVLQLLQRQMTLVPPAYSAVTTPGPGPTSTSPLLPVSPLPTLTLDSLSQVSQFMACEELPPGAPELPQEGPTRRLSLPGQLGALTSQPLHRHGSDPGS

For `O=C(Cl)OCc1ccccc1`, the result in experiment [1] and in [3] was inactive. The Potency result in [2], in [4], in experiment [5], in [6], in experiment [7] and in experiment [8] was “inactive” in each case. Moreover, the Potency entry in experiment [9], in experiment [10], in [11], in experiment [12], in experiment [13] and in experiment [14] was “inactive” throughout.
Turning to `CCOC(=O)N(C)N=O`, the outcome in experiment [1] and in [3] was inactive. The Potency result in experiment [2], in [4], in [5], in experiment [6], in experiment [7] and in experiment [9] was “inactive” throughout. In addition, the Potency result in experiment [11], in [15], in [12], in [13] and in experiment [14] was “inactive” throughout.
On to `CC(C)[N+](C)(CCC(C(N)=O)(c1ccccc1)c1ccccc1)C(C)C`, for which the outcome in experiment [1] and in [3] was inactive. Also, the Potency entry in experiment [2], in [4], in experiment [5], in experiment [6], in [17] and in experiment [7] was “inactive” each time. Also, the Potency entry in experiment [8], in experiment [9], in experiment [10], in experiment [15] and in experiment [13] was “inactive” in each case. In addition, in [16], the max activation was 0.796%. Moreover, the Potency in experiment [12] was 38.9 µM (active).
For the compound `O=C/C=C/c1ccco1`, the compound was classed as inactive in experiment [1] and in [3]. The Potency result in experiment [2], in experiment [4], in [5], in [6], in experiment [7] and in [9] was “inactive” throughout. Further, the Potency entry in experiment [10], in [15], in [12], in experiment [18], in [13] and in experiment [14] was “inactive” throughout.
On to `COC(=O)[C@@H](N)CCCN/C(N)=N/[N+](=O)[O-]`, for which the call in experiment [1] and in experiment [3] was inactive. Besides, the Potency result in experiment [2], in experiment [4], in [5], in [7], in experiment [8] and in experiment [9] was “inactive” each time. For the same compound, the Potency entry in experiment [10], in experiment [15], in experiment [18] and in experiment [13] was “inactive” each time. Besides, the max activation in experiment [16] was 0.511%.
Regarding `NC(=O)CS(=O)C(c1ccccc1)c1ccccc1` (stereo unspecified), the compound was classed as inactive in experiment [1], in experiment [3] and in experiment [19]. In addition, the Potency entry in experiment [2], in [5], in experiment [6], in experiment [17], in experiment [7] and in experiment [8] was “inactive” in each case. Also, the Potency entry in experiment [9], in experiment [10], in [12], in [18], in [13] and in experiment [14] was “inactive” each time. Also, the max activation in experiment [16] is -0.488%. Further, the Potency in [15] is 24.5 µM (active).
Turning to `O=P(O)(O)c1ccccc1`, the compound was classed as inactive in experiment [1] and in experiment [3]. In addition, the Potency result in experiment [2], in [4], in experiment [5], in experiment [6], in experiment [7] and in [8] was “inactive” throughout. Further, the Potency result in [9], in experiment [10], in experiment [15], in experiment [12], in experiment [18] and in [13] was “inactive” each time. Further, the Potency entry in [14] is “inactive”.
